Only some compounds are listed: those with a hit (about 12% of all), similar ones and a draw of the others.
Pf growth 48h = P. falciparum growth inhibition at 48 hours (one generation); P. falciparum luciferase growth in erythrocytes, 48 h; Potency, µM (series often up to 28.7 µM), usual class: inhibitors; 310,000 tested, 5.9% active; AID 504832
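Erythrocytes infected with P. falciparum carrying an integrated firefly luciferase reporter (2% hematocrit, 0.1% parasitemia final) were exposed to compounds in RPMI 1640 with 0.5% Albumax at 37 C, 5% CO2. Growth inhibition was scored as reduced luminescence.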
Pf growth 96h = inhibits malaria parasite growth, 96 h | P. falciparum luciferase reporter growth, 96 h | Potency, µM (series often up to 28.7 µM), usual class: inhibitors | 320,000 tested, 6.9% active
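Two parasite generations (96 h, 37 C, 5% CO2) of compound exposure in infected erythrocytes (0.05% parasitemia, 2% hematocrit). Luciferase-reporter P. falciparum; decreased luminescence indicates inhibited growth, aimed at apicoplast-acting delayed death.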
HCV inh = inhibitors of hepatitis C virus infection; Huh7.5.1 HCVcc-Cre infection, luciferase reporter, 44 h; Potency, µM (top dose mostly 41.8 µM), most hits filed as inhibitors; 340,000 tested, 3.4% active; AID 651820
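Whole-lifecycle infectious HCVcc-Cre system; cells 1,000/well, compound then virus (~0.5 moi) added 4 h after plating, 44 h culture. Luciferase read 15 sec following 15 min substrate incubation, room temp.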
SARS PLpro yeast = SARS-CoV PLP inhibition in yeast; S. cerevisiae expressing SARS-CoV PLpro, growth rescue; AID 485353; Potency, µM (top dose mostly 32.9 µM), actives largely listed as activators; 330,000 tested, 0.19% active; calls by dose curve; also: nearly all actives have a fitted effect of over 55% in size
AMA1-RON2 inh = AMA1-RON2 (P. falciparum) interaction inhibition. AlphaScreen AMA1-biotinylated RON2 peptide binding. Potency, µM (titrated, usually from 58.2 µM), most hits filed as inhibitors. 360,000 tested, 0.2% active. AID 720542; also: nearly all actives have a fitted effect of over 45% in size
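AMA1 (3D7) with his tag at 25 nM final met compounds first, then biotinylated RON2 peptide at 25 nM; detection used donor plus acceptor beads, 10 µg/mL apiece, read by AlphaScreen after 30 min at room temperature.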
NS1 function inh = influenza NS1 inhibition; Potency, µM (highest dose often 46.1 µM); 270,000 tested, 0.4% active; calls by dose curve; also: actives are rising curves; nearly all actives have a fitted effect of over 50% in size
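In this qHTS, NS1 from influenza A is expressed in budding yeast, where it slows growth. Cells are switched from glucose to 2% galactose medium (pH 6.0, -URA), treated with compound, and growth recovery is read at OD600.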
Numbers stand for hits; . = inactive; ? = inconclusive; / = no result given; [ ] = dose if it differs, or a comment. Unless noted, calls follow the shape of the dose curve; as a rule, active = well fitted curve in the direction sought with a large enough effect; inconclusive = small, poorly fitted or top-dose-only effect, or another doubt; inactive = no such curve, though single readings can be large; an effect the other way counts as inactive or inconclusive.

SMILES	Pf growth 48h	Pf growth 96h	HCV inh	SARS PLpro yeast	AMA1-RON2 inh	NS1 function inh
O=C(CSc1nnnn1-c1ccc(C(=O)O)cc1)NC1CC1	.	?	.	?	.	.
O=C(c1cc(-c2ccccc2)nc2ccccc12)N1CCN(c2ccccn2)CC1	.	.	.	.	.	.
CCc1c(C)sc(NC(=O)CC#N)c1C#N	.	0.83µM	.	.	.	.
CCCCNCC(=O)Nc1sc(C)c(C)c1C(=O)OCC	.	.	11µM	.	.	.
CCOC(=O)/C=C1/SCC(=O)N1CCOc1cccc(Br)c1	/	/	?	/	.	/
O=C(Nc1cc(C(F)(F)F)ccc1Cl)C(NCc1ccccc1)c1ccccc1 (configuration not stated)	10µM	9.3µM	.	.	.	.
O=C(COc1ccc(F)cc1)N1CCCCCCC1	.	?	.	.	.	.
COc1ccc(OC)c(NC(=O)CSc2nc3ccccc3c(=O)n2CC2CCCO2)c1 (configuration not stated)	?	?	?	.	.	.
CC(C)n1c2ccccc2c2nc3ccccc3nc21	?	/	13µM	.	.	.
CC(C)(C)c1ccc(C(=O)NNC(=O)CNC(=O)c2cccs2)cc1	/	/	.	.	.	/
CCc1cc(C(=O)N/N=C/c2ccc(O)cc2)c2ccccc2n1	.	.	?	.	.	.
CCCCN(CCCC)CCNC(=O)c1cn(CC)c2ccc(S(=O)(=O)N3CCc4ccccc4C3)cc2c1=O	?	.	?	.	.	.
CC(=O)N1c2ccc(S(=O)(=O)N3CCCC(C(=O)N4CCC(C)CC4)C3)cc2CC1C (configuration not stated)	?	?	11µM	.	.	.
CCc1ccccc1NC(=O)C1CCCN(S(=O)(=O)c2ccc3c(c2)CC(C)N3C(C)=O)C1 (configuration not stated)	?	13µM	?	.	.	.
COc1ccc(NS(=O)(=O)c2ccc(NC(=O)C3CC3)cc2)cc1	.	?	10µM	.	.	.
CCOc1ccc(NC(=O)CN2CCC(n3cnc4cc(F)ccc43)CC2)cc1	?	.	.	.	.	/
Cc1ccc(Cn2c(=N)c(C(=O)NCC3CCCO3)cc3c(=O)n4ccccc4nc32)cc1 (configuration not stated)	?	?	?	.	.	.
Cc1ccc2nc(C)cc(N3CCOCC3)c2c1	.	/	10µM	/	.	.
Cc1cnc(CN(C)C(=O)c2ccc3oc(Cc4ccccc4)nc3c2)[nH]1	.	4.7µM	.	.	.	.
CCOC(=O)c1c(C)[nH]c(C)c1S(=O)(=O)N1CCN(c2ccc(F)cc2)CC1	.	8.3µM	.	.	.	.
Cc1nc(Nc2ccc(Cl)cc2)c2nnn(Cc3ccccc3)c2n1	?	.	32µM	.	.	.
C=CCOc1ccc(CN(C)C(=O)CNC(=O)c2ccc(-c3ccccc3)cc2)cc1	13.1µM	.	11.2µM	.	.	.
CC1CC2C3CCC4=CC(=O)C=CC4(C)[C@@]3(Cl)C(O)CC2(C)C1(O)C(=O)CO (some centres not stated)	/	/	.	/	.	/
CN(C)CCNC(=O)C1(O)c2cc(Br)ccc2NC(=O)N1c1ccc(Cl)cc1 (configuration not stated)	.	.	.	.	.	.
O=C(CSc1nnc(COc2ccc(Cl)cc2)o1)N1CCOCC1	.	?	.	.	.	.
SMILES	Pf growth 48h	Pf growth 96h	HCV inh	SARS PLpro yeast	AMA1-RON2 inh	NS1 function inh
O=C(COc1coc(CN2CCCc3ccccc32)cc1=O)Nc1ccccc1	?	?	?	.	.	/
Cc1cccc([C@@H]2[C@@H]3C(=O)N(Cc4ccccc4)C(=O)[C@@H]3[C@]3(C)C(=O)N(c4cccc(F)c4)C(=O)N23)c1	10µM	?	.	.	.	/
COc1ccc(Cl)cc1N1C(=O)CC(N2CCN(S(=O)(=O)c3ccccc3F)CC2)C1=O (configuration not stated)	/	/	.	.	.	/
COc1cc(NC(=O)C2CC(c3cccc(OC)c3OC)=NO2)cc(OC)c1OC (configuration not stated)	.	.	1.1µM	.	.	.
COc1nc(-c2ccncc2)nc2ccccc12	?	?	?	.	.	.
CCC(NC(=O)Nc1cc(C)on1)(C(F)(F)F)C(F)(F)F	.	.	.	.	.	.
COc1ccc(NC2=NCC(Cc3ccc(Br)cc3)S2)cc1 (configuration not stated)	?	?	?	.	17.8µM	.
Cn1ncc(Cl)c1C(=O)N1CCN(c2ccc(Cl)c(Cl)c2)CC1	.	.	.	.	.	.
CC(=O)c1cccc(NC(=O)CN(C)S(=O)(=O)c2ccc3c(c2)CCC(=O)N3)c1	.	?	.	.	.	.
CCC1CSC(=Nc2ccc(C)cc2)N1C(=O)CN1C(=O)NC2(CCCC2)C1=O (configuration not stated)	.	.	/	.	.	.
O=C(CCCn1c(SCC(=O)NCC2CCCO2)nc2ccccc2c1=O)NCc1ccccc1 (configuration not stated)	/	9.3µM	.	.	?	.
O=C(CNC(=O)c1ccc(Cl)cc1)NCCCn1ccnc1	10µM	?	.	.	.	.
c1ccc(N(c2ccccc2)c2nc(N3CCCC3)nc(-n3ccnc3)n2)cc1	5.9µM	?	?	.	.	.
CCCNC(=O)c1cn(CC)c2cc(N3CCN(C(=O)c4ccco4)CC3)c(F)cc2c1=O	?	3.3µM	10µM	.	.	.
O=C(Nc1ccc(F)cc1)c1ccc2c(=O)n(CC3CCCO3)c(=S)[nH]c2c1 (configuration not stated)	?	.	.	.	.	.
O=C(O)[C@@H]1CSCN1	.	.	/	/	/	/
FC(F)(F)c1nc(SCc2ccc(Cl)cc2)n[nH]1	/	/	/	/	/	.
O=C(Nc1cccc(S(=O)(=O)NCc2ccco2)c1)c1cc(-c2ccc(F)cc2)nc2ccccc12	.	12µM	?	.	.	?
CCCc1cc(=O)[nH]c(SCC(=O)c2[nH]c(C)c(C(=O)OCC)c2C)n1	.	.	11µM	.	.	?
O=C(/C=C/c1ccc2ccccc2n1)N1CCN(S(=O)(=O)c2ccc(F)cc2)CC1	?	10.4µM	.	.	.	.
